Test results: PubChem BioAssay (EPA / NIEHS)
Where “and” joins values, the source holds several entries; their conditions need not be identical. Equal values may be shown once. More than one record can exist for a structure, and the calls need not agree. Calls of active or inactive are those of the source. Rule for the calls: active = hit-call score of the fitted dose curve at least 0.9, where 1 is the maximum; inactive = score below 0.9.

These compounds were tested on CD38, CD38 (gene 952) (assay: BSK_SAg_CD38: BioMAP Diversity Plus: SAg Assay for CD38 Biomarker Activity (AID 2283087)). Conditions: primary human HUVEC with PBMC; actives raise or lower the signal.
Protocol: BSK_SAg is a cell-based, multiplexed-readout assay that uses umbilical vein endothelium and peripheral blood mononuclear cells, a human vascular primary cell co-culture, with measurements taken at 24 hours after chemical dosing in a 96-well plate.BSK_SAg_CD38 is one of 10 assay component(s) measured or calculated from the BSK_SAg assay. It is designed to make measurements of enzyme-linked immunosorbent assay, a form of binding reporter, as detected with fluorescence intensity signals by Enzyme-linked immunosorbent assay technology.Data from the assay component BSK_SAg_CD38 was analyzed into 1 assay endpoint. This assay endpoint, BSK_SAg_CD38, was analyzed with bidirectional fitting relative to DMSO as the negative control and baseline of activity. Using a type of binding reporter, gain or loss-of-signal activity can be used to understand changes in the signaling as they relate to the gene CD38. Furthermore, this assay endpoint can be referred to as a primary readout, because this assay has produced multiple assay endpoints where this one serves a signaling function. To generalize the intended target to other relatable targets, this assay endpoint is annotated to the cytokine intended target family, where the subfamily is other cytokine.
The levels of cell surface (or secreted, indicated by the prefix "s") biomarker endpoints were measured by ELISA. Overt cytotoxicity to cells in confluent adherent cultures (all systems other than the BT system) was assessed by measuring total protein levels using sulforhodamine B (SRB) staining in parallel cultures at the time of biomarker measurements, indicated as SRB endpoints. For proliferation assays for adherent cell types, individual cell types are cultured at sub-confluence and relative cell numbers quantified by SRB staining at time points optimized for each system (48 h: 3C and CASM3C systems; 72 h: BT and HDF3CGF systems; 96 h: SAg system). SRB was performed by staining cells with 0.1% SRB after fixation with 10% TCA and reading wells at 560 nm.Viability and proliferation of PBMC (T cells) was quantified by Alamar Blue reduction for the SAg and BT systems. For PBMC viability (referred to as PBMC Cytotoxicity within the assay endpoint names), cells were plated (75,000/well in a 96-well plate) and then chemical samples added for 1 h before addition of activators, SEB and TSST-1 (20 ng/mL final concentration each). Cells were incubated for 90 h. Then, Alamar Blue (20 uL/well) (Invitrogen, Cat DAL1100) was added for 6 h, and the plates were read with a fluorescence microplate reader at 546/580 nm (excitation/emission). For PBMC proliferation, cells were plated and activated as above but incubated for only 16 h prior to addition of Alamar Blue. Plates were read after 6 h.

Compound | outcome | AC50
CC1(C)[C@H](C(=O)O[C@H](C#N)c2cccc(Oc3ccccc3)c2)[C@@H]1C=C(Br)Br | inactive | 2.42 µM (active)
COCC(=O)N(c1c(C)cccc1C)N1CCOC1=O | inactive | 
CCCOC(=O)c1ccccc1C(=O)OCCC | inactive | 
O=[N+]([O-])C=Cc1ccccc1 |  | 24.9 µM (active)
Cc1ccc(OP(=O)(Oc2ccc(C)cc2)Oc2ccc(C)cc2)cc1 (tested in a mixture with another compound) |  | 20 µM (active)
CC(C)CCCCCCCOP(=O)(Oc1ccccc1)Oc1ccccc1 |  | 25.9 µM (active)
O=C(O)CCCc1ccc(N(CCCl)CCCl)cc1 |  | 26.6 µM (active) and 12.3 µM (active)
C=CCN(CC=C)C(=O)C(Cl)Cl | inactive | 
[Cd+2].[Cl-].[Cl-] |  | 35.3 µM (active) and 15.6 µM (active)
CCCC[N+](CCCC)(CCCC)CCCC | inactive | 
O=C(CCl)c1ccccc1 |  | 4.55 µM (active)
O=[N+]([O-])O | inactive | 
Nc1ccc(-c2ccc(N)c(N)c2)cc1N | inactive | 
CCCCCCCCCCCC#N |  | 35.6 µM (active)
O=c1[nH]c(Cl)c(Cl)cc1Cl | inactive | 
COc1ccc(CO)cc1 | inactive | 
c1ccc(Nc2ccc3ccccc3c2)cc1 | inactive | 
C=CC(=O)OCC(CC)CCCC (centres undefined) | inactive | 
N#CCCCCC#N | inactive | 

Compound | outcome | AC50
CC(C)(C)C(O)C(Oc1ccc(-c2ccccc2)cc1)n1cncn1 (centres undefined) | inactive | 
Clc1ccc(-c2ccccc2)cc1 | inactive | 
O=[N+]([O-])c1ccc(Cl)cc1 | inactive | 
O=c1c2ccccc2c(=O)c2c1cc(Cl)c1[nH]c3c([nH]c12)c(Cl)cc1c(=O)c2ccccc2c(=O)c13 | inactive | 
O=S(=O)(c1ccccc1)c1ccccc1 | inactive | 
O=P1(NCCCl)OCCCN1CCCl (centres undefined) | inactive | 
CC(=O)/C=C/c1ccccc1 | inactive | 
COC(C)(C)CCC[C@H](C)C/C=C/C(C)=C/C(=O)OC(C)C |  | 30.4 µM (active)
CC(C)COP(=O)(OCC(C)C)OCC(C)C | inactive | 
CCC(C)c1cc([N+](=O)[O-])cc([N+](=O)[O-])c1OC(=O)C=C(C)C (centres undefined) |  | 10.3 µM (active)
Oc1cc(Cl)ccc1Cl | inactive | 
CCc1cc(C)cc(CC)c1-c1c(OC(=O)C(C)(C)C)n2n(c1=O)CCOCC2 | inactive | 
CC(C)(C)C(=O)CCl |  | 27 µM (active)
O=C1C=CC(=O)C=C1 |  | 30.4 µM (active) and 25.7 µM (active)
CC(C)CCCCCCCOC(=O)c1ccccc1C(=O)OCCCCCCCC(C)C | inactive | 
O=C1C(Cl)=C(Cl)C(=O)C(Cl)=C1Cl |  | 28.5 µM (active)
Oc1ccc(C2(c3ccc(O)cc3)c3ccccc3-c3ccccc32)cc1 |  | 8.99 µM (active) and 9.75 µM (active)
CNC(=O)Oc1cc(C)c(SC)c(C)c1 | inactive | 
CC(C)(c1cc(Cl)c(O)c(Cl)c1)c1cc(Cl)c(O)c(Cl)c1 |  | 26.6 µM (active)
